# Assay outcomes: PubChem, National Center for Advancing Translational Sciences (NCATS)
# In the library only some 3.8% were active in any assay of this set; here they are far more common.
# ATXN2 expr inh: inhibitors of ATXN2 expression | HEK-293 ATXN2-luciferase reporter, luminescence, 24 h | hit rate 0.72% among 360,000 | Potency, µM (top dose mostly 57 µM), actives largely listed as inhibitors; also: nearly all actives have a fitted effect of over 55% in size
#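 ATXN2-luciferase reporter cells (luciferase flanked by upstream and downstream ATXN2 gene portions) were treated 24 h at 37 °C with compounds at up to 57 uM. SteadyGlo luminescence gave expression; GF-AFC fluorescence gave viability.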
# A549 tox: counter-screen for Nrf2 inhibitors: cytotoxicity in A549 cells. hit rate 0.16% among 390,000. Potency, µM (doses to about 46 µM), most hits filed as inhibitors. A549 ARE-Fluc cells, CellTiter-Fluor viability, 18-24 h. AID 504648
#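 A549 ARE-Fluc cells in 5% FBS OPTI-MEM, 5000 cells/well, rested 2 h then exposed to compounds in concentration-response for 18-24 h at 37 °C. Viability by CellTiter-Fluor fluorescence (Ex 405/Em 525) after 30 min; luciferase luminescence (BugLite, 15 min, RT) read afterwards.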
# S2 tox: viability counter-screen for ATXN expression inhibitors; S2 cells (HEK-293 line with an ATXN2-luciferase reporter) viability, CellTiter-Fluor protease fluorescence, 24 h; Potency, µM (series often up to 56.7 µM), hits mostly cytotoxic; hit rate 0.49% among 400,000; also: nearly all actives have a fitted effect of over 40% in size
# HepG2 viability: kills HepG2 cells in TGF-b inhibitor counter-screen; HepG2 CAGA-GFP viability, ATP luminescence, 18 h; Potency, µM (doses to about 46.1 µM), most hits filed as cytotoxic; hit rate 0.76% among 410,000; AID 588856
#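 CellTiter-Glo luminescence gave cytotoxicity after 18 hours at 37 degrees C. The cells were HepG2 CAGA-GFP in 1% FBS DMEM, stimulated with 500 pg/mL TGF-beta after compound addition. %Activity was normalised to no-cell wells (complete cell-killing) and DMSO (no toxicity), and curves were fitted and classified.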
# TGFb inhibitor: inhibitors of TGF-b signaling; Potency, µM (highest dose often 46.1 µM), most hits filed as inhibitors; AID 588855; HepG2 CAGA-GFP TGF-b/SMAD3 reporter, GFP fluorescence, 18 h; TGF-beta stimulated, 500 pg/mL final; hit rate 1.2% among 410,000; also: nearly all actives have a fitted effect of over 65% in size
#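 TGF-beta reporter screen: HEPG2 CAGA-GFP, 1% FBS, 500 pg/mL TGF-beta final, 18 h; per-cell GFP summed per well; curves fitted and categorized by class.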
# Nrf2 inh: Nrf2 pathway inhibition; A549 ARE-Fluc reporter, luciferase luminescence, 18-24 h; Potency, µM (highest dose often 46 µM), usual class: inhibitors; hit rate 2.1% among 360,000; AID 504444; also: nearly all actives have a fitted effect of over 60% in size
#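 Concentration-response testing used A549 ARE_Fluc cells at 5000 cells/well. Following an 18-24 h compound incubation, viability was read by fluorescence (Ex 405/Em 525) and luciferase output by luminescence.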
# A number is an active result; – = inactive; ? = inconclusive; · = no result shown; ! = a repeat was not active; [ ] = remark or other dose. Calls follow the shape of the dose curve; as a rule, active = well fitted curve in the direction sought with a large enough effect; inconclusive = small, poorly fitted or top-dose-only effect, or another doubt; inactive = no such curve, though single readings can be large; an effect the other way counts as inactive or inconclusive.
SMILES,ATXN2 expr inh,A549 tox,S2 tox,HepG2 viability,TGFb inhibitor,Nrf2 inh
CCN(c1ccccc1C)S(=O)(=O)c1nnc(NC(=O)c2ccccc2C)s1,·,–,·,–,?,–
Cc1cc(C)nc(N2CCCC(CCC(=O)NCc3ccc(F)c(F)c3)C2)n1 (stereo not drawn),–,–,–,–,–,–
Cc1ccc(-c2nc3sc(CCNS(=O)(=O)c4cc(F)ccc4F)c(C)n3n2)cc1,·,–,·,–,6.3µM,·
CCN1C(=O)c2ccc(C(=O)NCc3ccco3)cc2C1=O,–,–,0.159µM,–,–,–
COc1ccc(N(CC(=O)Nc2cc(Cl)ccc2C)S(=O)(=O)c2c(C)noc2C)cc1,–,–,–,–,11.2µM,?
COc1ccccc1OCC(=O)NC1CCCc2ccccc21 (stereo not drawn),–,–,–,–,–,–
CCN(CC)CCN(C(=O)CCS(=O)(=O)c1ccccc1)c1nc2cc(C)cc(C)c2s1,–,–,–,18µM,16µM,–
CN1C(=O)C2(OCC(COc3ccc(Cl)cc3)O2)c2ccccc21 (stereo not drawn),–,–,–,–,–,18µM
Cc1cc2ccccn2c1C(=O)c1cccc([N+](=O)[O-])c1,·,?,–,–,–,–
O=C(CN1CCN(S(=O)(=O)c2cccc(Br)c2)CC1)NCCc1cccs1,–,–,–,–,–,–
CC(C)(C)OC(=O)NCc1ccc(CNC(=O)c2nc[nH]c2C(=O)N2CCN(C(=O)OC(C)(C)C)CC2)cc1,?,–,18µM,–,?,26µM
O=C(O)c1cccc(-c2ccc(/C=N/NC(=O)c3cccnc3)o2)c1,–,–,–,–,–,–
COc1ccccc1C(=O)NNC(=O)c1ccc(NC(=O)C(C)C)cc1,–,–,–,–,–,–
Cc1ccc2nc(-c3ccccc3)nn2c1,3.2µM,–,–,–,–,?
CC(O)CNCCOc1ccccc1OCc1ccccc1 (stereo not drawn),?,–,–,–,–,–
CC(C)(C)NCC(O)CON=C1c2ccccc2-c2ccccc21 (stereo not drawn),–,–,·,11µM,?,–
NC(=O)CSc1cn(Cc2cccc(F)c2)c2ccccc12,–,–,–,–,–,–
Cc1ccc(C)c(N(CC(=O)N2CCCC2)S(C)(=O)=O)c1,–,–,–,–,–,–
CCC1CN(C(=O)NCc2ccc(F)cc2)c2cc(C)ccc2O1 (stereo not drawn),–,?,–,–,–,21µM
COc1ccc(S(=O)(=O)N(C(=O)c2ccncc2)c2ccc3oc4c(c3c2)CCCC4)cc1,–,?,?,–,11.2µM,?
O=C(NCCN1CCN(c2ccccc2)CC1)c1cccn2c(=O)c3ccccc3nc12,–,–,–,–,–,–
NC(=O)C1(N2CCCCC2)CCN(C(=O)Nc2ccc(F)cc2F)CC1,·,–,·,–,·,–
C[C@H](O)[C@@H]1C(=O)N2CCc3c([nH]c4ccccc34)[C@@H]2C[C@@H]1N(C)C(=O)NC1CCCCC1,–,·,–,–,–,·
Cc1nc(N2CCCCCC2)c2ccccc2n1,·,–,·,–,?,18µM
C[C@@H]1C(c2cccc(Cl)c2)=NN(c2ccc(Br)cc2)[C@H]1C(=O)N1CCOC1=O,–,–,·,–,10µM,–
SMILES,ATXN2 expr inh,A549 tox,S2 tox,HepG2 viability,TGFb inhibitor,Nrf2 inh
COc1cc(/C=N\NC(=O)c2ccc(-c3ccccc3)cc2)cc(OC)c1OC(C)=O,–,–,–,–,–,13µM
COc1ccc(OC)c(NC(=O)c2nc(S(=O)(=O)Cc3ccc(F)cc3)ncc2Cl)c1,·,?,·,8.9µM,6.3µM,?
Cc1cccc(N2CCN(S(=O)(=O)c3ccc4c(c3)C(C(C)C)C(=O)N4)CC2)c1C (stereo not drawn),?,–,–,–,16µM,13µM
CCOC(=O)COc1cc(C)c(Cl)cc1C(=O)c1ccn2nc(-c3ccc(OC)cc3)cc2n1,–,–,–,–,–,–
O=C(COC(=O)/C=C/c1ccc(C(F)(F)F)cc1)Nc1ccc2[nH]c(=O)[nH]c2c1,–,–,–,3.5µM,–,–
COC(=O)C(=O)C/C(=N/Nc1ncnc2ccccc12)c1ccc(Cl)cc1,–,–,·,–,?,–
O=C1C(Cc2ccccc2)Nc2ncnc(N3CCCCC3)c2N1Cc1ccc(Br)cc1 (stereo not drawn),–,?,–,3.2µM!,?,?
Cc1ccc2c(c1)c(C)c(C)n2CC(O)Cn1nc(C)c(Br)c1C (stereo not drawn),?,–,?,16µM,?,–
Cc1ccc(NC(=S)Nc2ccc(OC(F)F)c(Cl)c2)cc1Cl,?,–,–,–,18µM,?
Cc1ccc(N2CCN(C(=O)CCc3c(C)nc4ncnn4c3C)CC2)c(C)c1,–,–,–,–,?,18µM
CCN(Cc1ccccc1)C(=O)CCS(=O)(=O)c1ccc2c(c1)CCN2C(C)=O,–,–,–,–,–,?
O=C(N=Nc1c(O)[nH]c2ccccc12)c1cccc(S(=O)(=O)N2CCCCC2)c1,–,–,–,–,–,–
Cc1noc(C)c1COC(=O)c1ccccc1Sc1ccccc1C#N,–,–,–,–,–,18µM
O=C(O)c1cc2c(ncc3c(=O)n(-c4ccccc4)[nH]c32)s1,–,·,·,–,–,·
c1ccc(-c2nc(NCc3ccco3)c3ccccc3n2)nc1,?,–,?,–,–,21µM
CCCN(CCC)C(=O)CSc1nnc2cc(C)c3ccccc3n12,–,–,–,–,–,–
O=C(c1ccc2c(c1)N(Cc1ccccc1)C(=O)c1ccccc1S2(=O)=O)N1CCc2ccccc21,·,–,·,–,·,–
CCCCC(=O)NC(c1ccc(OC)cc1)c1ccc2cccnc2c1O (stereo not drawn),·,·,?,–,?,·
O=S(=O)(NCc1ccc2c(c1)OCO2)c1cccc(F)c1,–,–,?,–,–,–
CCCSc1ccc([C@@H]2[C@H]3C(=O)N(CC)C(=O)[C@H]3[C@]3(C(=O)OC)CCCCN23)cc1,–,–,–,–,–,?
CCOC(=O)Nc1ccc2c(CN3C(=O)NC(CC)(CC)C3=O)cc(=O)oc2c1,–,–,–,–,–,–
C=CCN=C(NC#N)SCC(=O)c1cccc(OC)c1,–,–,–,–,?,–
COc1ccc(-c2onc(C)c2C)cc1S(=O)(=O)N1CCc2ccccc21,·,–,·,–,–,18µM
